For 57 compounds, inhibition results are on record in PubChem BioAssay AID624255 (Broad Institute, 2012).

A word on the inhibition: it is the change of the read-out against control, counted positive when it falls.

The whole screen tested about 77,000 compounds, of which about 4,600 (6%) were called active. Another 1% or so got no clear call; they are omitted. The entries come from a sample that favours actives as a whole. Unmarked numbers belong to inactive results.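 The calls were made as follows: active = mean inhibition above about 93%, with at least 55% of replicates each passing it (limit read from the data, passing the limit was not always enough); inconclusive = only one of those two conditions holds; inactive = neither condition holds.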

The experiment in a line: growth inhibition of T. cruzi in host fibroblasts – cell-based, beta-gal Tulahuen parasites, NIH3T3 host, luminescence, primary screen (AID 624255). Conditions: T. cruzi beta-gal in NIH3T3, GalScreen luminescence, 90 h; at 8.34 µM; active compounds read high.
Turning to `Cc1ccc(S(=O)(=O)N(C)C[C@@H]2Oc3c(NC(=O)c4nc5ccccc5s4)cccc3C(=O)N([C@H](C)CO)C[C@@H]2C)cc1`, the inhibition was 110% (active). The figure for `Cc1ccc(S(=O)(=O)Nc2ccc3c(c2)C(=O)N([C@H](C)CO)C[C@@H](C)[C@H](CN(C)S(=O)(=O)c2ccc(C)cc2)OCCCC[C@@H](C)O3)cc1` is 89.1%; for `COc1ccc(CN(C)C[C@H]2OCCCC[C@@H](C)Oc3ccc(NC(=O)Nc4cccc5ccccc45)cc3C(=O)N([C@H](C)CO)C[C@@H]2C)cc1` it is 67.6%; for `COc1ccc(-c2ccc3c(c2)O[C@@H](CN(C)CC2CCOCC2)[C@@H](C)CN([C@@H](C)CO)S3(=O)=O)cc1` it is 40.6%. The figure for `O=S(=O)(c1ccc(F)cc1)N1CCCCN2[C@H](C1)[C@H](c1ccc(C3=CCCCC3)cc1)[C@@H]2CO` is 99.1% (active); for `N#Cc1cccc(-c2ccc([C@H]3[C@H](CO)N4CCCCN(C(=O)Nc5cccc(F)c5)C[C@@H]34)cc2)c1` it is 105% (active); for `CC(C)NC(=O)Nc1ccc2c(c1)C(=O)N([C@H](C)CO)C[C@@H](C)[C@@H](CN(C)S(=O)(=O)c1ccc(Cl)cc1)OCCCC[C@H](C)O2` it is 55%. To `C[C@@H]1CN([C@H](C)CO)C(=O)c2cc(NC(=O)Nc3cccc4ccccc34)ccc2O[C@H]1CN(C)C(=O)Nc1ccccc1` belongs 45.7%. For `O=C(Nc1ccc(Cl)cc1)N1C[C@@H]2[C@H](c3ccccc31)[C@@H](CO)N2C(=O)c1cccnc1`, the inhibition is -10.9%. To `C[C@H](CO)N1C[C@H](C)[C@@H](CN(C)S(=O)(=O)c2cccc(F)c2)OCc2ccccc2-c2c(n(C)c3ccccc23)C1=O` belongs 98% (active); to `N#C[C@@H]1[C@@H](c2ccc(-c3ccccc3)cc2)[C@@H](CO)N1C(=O)Cc1ccccc1`, 31%; to `CC(C)NC(=O)N1C[C@H]2[C@@H](c3ccccc31)[C@H](CO)N2C(=O)c1ccccc1F`, -21.6%.

As to `COc1cccc(C#Cc2ccc([C@@H]3[C@H](C#N)N[C@H]3CO)cc2)c1`, the inhibition is 101% (active). The figure for `CC(C)C#Cc1ccc([C@@H]2[C@@H](CO)N3CCCCN(C(=O)c4ccc5c(c4)OCO5)C[C@H]23)cc1` is 67.5%. As to `O=S(=O)(Cc1ccccc1)NCC[C@@H]1CC[C@@H](NS(=O)(=O)c2ccccc2)[C@@H](CO)O1`, the inhibition was -0.486%.

As for `COc1ccccc1CNC(=O)C[C@@H]1CC[C@H](NC(=O)CN(C)C)[C@@H](CO)O1`, the inhibition is 18.4%. With `C[C@H](NC(=O)C[C@H]1CC[C@H]2[C@@H](COC[C@H](O)CN2C(=O)Nc2cc(Cl)cc(Cl)c2)O1)c1ccccc1`, the inhibition was 20.2%. Take `Cc1noc(C)c1S(=O)(=O)Nc1ccc2c(c1)C(=O)N([C@H](C)CO)C[C@@H](C)[C@@H](CN(C)C(=O)C1CCCCC1)OCCCC[C@@H](C)O2`: the inhibition was 48.7%. As for `CN1[C@@H]2c3ccc(C4=CCCCC4)c(=O)n3C[C@H]1[C@H](CO)[C@H]2C(=O)NCc1ccc(F)cc1`, the inhibition was 66.5%. The figure for `CC(=O)N1[C@H](CN(CC2CCC2)C(=O)CN(C)C)[C@@H](c2ccccc2)[C@@H]1CO` is 54.9%. In the case of `CCCC#Cc1ccc([C@H]2[C@@H](CO)N3CCCCN(S(=O)(=O)CC)C[C@H]23)cc1`, the inhibition was 65.9%. As for `CCC(=O)N(C)C[C@H]1Oc2ncc(-c3ccc(C#N)cc3)cc2C(=O)N([C@@H](C)CO)C[C@H]1C`, the inhibition was 51.9%. In the case of `CN(C)CC#Cc1ccc([C@H]2[C@H]3CN(S(=O)(=O)c4ccccc4F)CCCCN3[C@H]2CO)cc1`, the inhibition was 106% (active). To `CC(C)NC(=O)N1CCCCN2[C@@H](CO)[C@@H](c3ccc(C#C[C@@H](C)O)cc3)[C@@H]2C1` belongs 75.5%; to `O=C(C[C@H]1CC[C@H]2[C@@H](COC[C@@H](O)CN2CCC(F)(F)F)O1)NCc1ccc2c(c1)OCO2`, -35.7%. To `CCCNC(=O)N(C)C[C@H]1Oc2ncc(C#CC(C)C)cc2C(=O)N([C@@H](C)CO)C[C@@H]1C` belongs 53.3%. Consider `O=C(CN1CCOCC1)N1CCCCN2[C@H](C1)[C@H](c1ccc(-c3ccccc3F)cc1)[C@@H]2CO`, for which the inhibition was 26.1%.

On to `CCS(=O)(=O)Nc1ccc2c(c1)C(=O)N(C)[C@@H]1CC[C@@H](CC(=O)N3CCCCC3)O[C@H]1CO2`, for which the inhibition was 54.2%.

As for `CN1CCCCN2[C@H](CO)[C@H](c3ccc(-c4ccc(F)cc4)cc3)[C@@H]2C1`, the inhibition was 14.5%. Turning to `CCCC#Cc1ccc([C@H]2[C@@H](CO)N3CCCCN(C(=O)c4ccc5c(c4)OCO5)C[C@@H]23)cc1`, the inhibition was 50.9%. The figure for `CCC(=O)N1C[C@H](C)[C@H](OC)CN(C)C(=O)c2ccc(NC(=O)Nc3cccc(F)c3)cc2OC[C@@H]1C` is 24.9%; for `C[C@H](O)C#Cc1ccc([C@H]2[C@H](CO)N3CCCCN(C(=O)c4ccc(F)cc4)C[C@@H]23)cc1` it is 66.2%; for `O=C(c1ccc(F)cc1)N1CCCCN2[C@H](C1)[C@@H](c1ccc(C#CC3(O)CCCC3)cc1)[C@@H]2CO` it is 113% (active). The figure for `COc1ccc(S(=O)(=O)N(C)C[C@H]2Oc3c(NC(=O)Nc4cccc5ccccc45)cccc3C(=O)N([C@@H](C)CO)C[C@H]2C)cc1` is 128% (active); for `CCCN(C)C[C@@H]1Oc2cc(C#CCc3ccccc3)ccc2S(=O)(=O)N([C@H](C)CO)C[C@@H]1C` it is 80.1%. The figure for `COc1ccc(S(=O)(=O)N2CCCCN3[C@H](C2)[C@H](c2ccc(C#CCC(C)C)cc2)[C@@H]3CO)cc1` is 103% (active). Turning to `COc1ccccc1C#Cc1ccc([C@@H]2[C@@H](CO)N(C(=O)C3CC3)[C@H]2C#N)cc1`, the inhibition is 88.6%. In the case of `CCC(=O)N(C)C[C@H]1Oc2cc(C#CC3CC3)ccc2S(=O)(=O)N([C@H](C)CO)C[C@H]1C`, the inhibition is -39.9%.

Take `CNC(=O)C[C@@H]1CC[C@@H]2[C@H](COc3ccc(NC(=O)c4cccs4)cc3C(=O)N2C)O1`: the inhibition was 9.57%. To `CCCNC(=O)C[C@@H]1CC[C@@H]2[C@H](COc3ccc(NC(=O)C4CCOCC4)cc3C(=O)N2C)O1` belongs 47.3%; to `OC[C@@H]1[C@@H](c2ccc(C#CC3(O)CCCC3)cc2)[C@@H]2CN(Cc3cncnc3)CCCCN12`, 18.1%; to `O=C(Cc1ccccn1)N[C@H]1CC[C@@H](CC(=O)N2CCCCC2)O[C@@H]1CO`, -26%. To `COc1ccc(S(=O)(=O)N2CC[C@H]3[C@@H](CO)N(C)c4ccc(C#Cc5ccccc5OC)cc4[C@H]32)cc1` belongs 52%; to `CC(C)CC#Cc1ccc2c(c1)O[C@H](CN(C)Cc1cccnc1)[C@H](C)CN([C@@H](C)CO)S2(=O)=O`, 103% (active); to `COc1ccccc1C#Cc1cnc2c(c1)C(=O)N([C@@H](C)CO)C[C@@H](C)[C@@H](CN(C)C(=O)CN(C)C)O2`, -91.1%. To `Cc1ccc(S(=O)(=O)N(C)C[C@@H]2OCCCC[C@H](C)Oc3ccc(NS(=O)(=O)c4cn(C)cn4)cc3C(=O)N([C@H](C)CO)C[C@@H]2C)cc1` belongs 39.1%; to `CC(C)C#Cc1ccc2c(c1)O[C@H](CN(C)Cc1ccccc1)[C@H](C)CN([C@@H](C)CO)S2(=O)=O`, 111% (active).

For `CC(C)(O)C#Cc1ccc([C@H]2[C@@H](CO)N3CCCCN(C(=O)c4ccncc4)C[C@H]23)cc1`, the inhibition was 10.9%. As to `CO[C@@H]1CN(C)C(=O)c2cc(NC(=O)NC(C)C)ccc2OC[C@@H](C)N(CC2CC2)C[C@@H]1C`, the inhibition is -28.4%. `COc1ccc(-c2ccc3c(c2)[C@H]2[C@H](CCN2S(=O)(=O)c2ccccc2F)[C@H](CO)N3)cc1`: the inhibition was 14.9%. On to `O=C(Nc1cc(F)ccc1F)N1CCCCN2[C@H](CO)[C@@H](c3ccc(-c4cncnc4)cc3)[C@H]2C1`, for which the inhibition was 106% (active). The figure for `CC(C)C#Cc1ccc([C@H]2[C@H](CO)N3CCCCN(C(=O)c4ccc(F)cc4)C[C@@H]23)cc1` is 80.8%; for `CCCNC(=O)[C@H]1[C@H](CO)[C@H]2Cn3c(ccc(C4=CCCC4)c3=O)[C@H]2N1C(=O)CC1CC1` it is -12.5%; for `O=C(C1CCC1)N1CCCCN2[C@H](C1)[C@@H](c1ccc(C#CC3CCCC3)cc1)[C@@H]2CO` it is 86.9%. The figure for `C[C@H]1CCCCO[C@@H](CN(C)C(=O)Cc2ccccc2)[C@@H](C)CN([C@@H](C)CO)C(=O)c2cc(NC(=O)c3ccccc3)ccc2O1` is 33.7%; for `O=C(N[C@@H]1CC[C@H](CCn2cc(-c3ccccc3)nn2)O[C@H]1CO)c1cnccn1` it is 20.6%; for `CN1C(=O)c2cc(NS(C)(=O)=O)ccc2OC[C@@H]2O[C@@H](CC(=O)NCc3ccc(-c4ccccc4)cc3)CC[C@H]21` it is 6.8%.
